Reference: PubChem BioAssay (EPA / NIEHS)
Calls of active or inactive are those of the source. Rule for the calls: active = hit-call score of the fitted dose curve at least 0.9, where 1 is the maximum; inactive = score below 0.9.

Assay: CCTE_Shafer_MEA_acute_interburst_interval_mean: CCTE's Neural Acute Assay for Mean Interburst Interval, Shafer Lab (AID 2284016);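 note: percent change of mean interburst interval versus each well's own pre-dose baseline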
Protocol: CCTE_Shafer_MEA_acute assay is conducted using Axion Biosystems 48 well microelectrode array (MEA) plates and Maestro recording system. Each well of the MEA plate contains a grid of 16 microelectrodes embedded in the culture surface. Electrically active cells, such as neurons, can be cultured over the electrodes, and electrical activity in these cells can be recorded extracellularly. The spontaneous firing of neurons is captured from each electrode on a microsecond timescale providing both temporally and spatially precise data. […] The CCTE_Shafer_MEA_acute assay uses primary cultures of rat cortical neurons. As these cultures mature over time, neural networks develop functional activity and form cohesive networks in which electrical activity can be highly coordinated. Baseline 40-minute recordings are made on days post-plating 13 or 15, followed by a secondary 40-minute recording after chemical exposure.CCTE_Shafer_MEA_acute_interburst_interval_mean is a component of the CCTE_Shafer_MEA_acute assay. It measures the average time between the start of consecutive single-electrode bursts (temporally-clustered groups of action potential firing) during a recording in a microelectrode array (MEA) using Axion Biosystems Maestro 768 channel amplifier with the AxIS adaptive spike detector. The recordings before and after chemical treatment are used to calculate a percent change in the mean inter-burst interval in each well.Data from the assay component CCTE_Shafer_MEA_acute_interburst_interval_mean was analyzed into 1 assay endpoint. This assay endpoint, CCTE_Shafer_MEA_acute_interburst_interval_mean, was analyzed in the negative analysis fitting direction relative to DMSO as the negative control and baseline of activity. Using a type of functional reporter, gain or loss-of-signal activity can be used to understand electrical activity.
Spontaneous activity in the cortical cultures was recorded using an Axion Biosystems Maestro 768 channel amplifier and Axion Integrated Studios (AxIS) v1.8 (or later) software. The amplifier recorded from all channels simultaneously (gain = 1200 x; sampling rate = 12.5 kHz/channel): raw signals were filtered with a Butterworth band-pass filter (300-5000 Hz), which filters out slower local field potentials leaving only fast potentials, i.e., "spikes", arising from extracellular currents associated with action potentials (Pine 2006; Wheeler and Nam 2011). On-line spike detection of filtered signals was conducted with the AxIS adaptive spike detector, using a threshold of 8x the root mean squared (rms) noise on each channel. Any electrodes with rms noise levels greater than 5 uV were grounded (e.g., no data were recorded). Once grounded, an electrode was grounded for the duration of the experiment. All recordings were conducted at 37 C. Wells were deemed usable if on the day of the exposure >/= 10 electrodes were active (defined as >/= 5 spikes/min). On DIV 13 or 15, a minimum of three wells from one cortical culture preparation were treated with each compound (0.03-40 uM). Prior to recording baseline activity, each mwMEA plate was placed in the Maestro at 37 C and allowed to sit for 20 min while firing rates stabilized. Baseline activity (40 min) was recorded before the addition of each compound. An additional 40 min of spontaneous activity was recorded in the presence of each compound. Changes in network parameters relative to baseline were assessed following compound treatment.
With `CCOP(=S)(Oc1ccc([N+](=O)[O-])cc1)c1ccccc1` (stereo unspecified) the outcome was “inactive”. For `CC(Cl)(Cl)C(=O)O`, the outcome was “inactive”. With `Cc1ccc(N)cc1N` the outcome was “inactive”. For `ClC(Cl)(Cl)c1ccccc1`, the outcome was “inactive”. For `[N-]=[N+]=[N-]`, the outcome was “inactive”. With `COP(=O)(CCC(=O)NCO)OC` the outcome was “inactive”. In the case of `CCC1(c2ccccc2)C(=O)N=C(O)NC1=O` (stereo unspecified), the outcome is reported as “inactive”. With `CC(C)(C)c1ccccc1OP(=O)(Oc1ccccc1)Oc1ccccc1` the outcome was “inactive”. For `ClC1=C(Cl)C2(Cl)C3C(Cl)C(Cl)CC3C1(Cl)C2(Cl)Cl` (stereo unspecified), the outcome was “inactive”. For `CCOc1ccc(C(C)(C)COCc2cccc(Oc3ccccc3)c2)cc1`, the AC50 was 23.1 µM (active). In the case of `c1ccc2c(c1)Nc1ccccc1S2`, the AC50 is reported as 4.14 µM (active). With `CCCCC(CC)COP(=O)(Oc1ccccc1)Oc1ccccc1` (stereo unspecified) the outcome was “inactive”. With `CCC(C)(C)c1ccc(O)cc1` the AC50 was 0.0877 µM (active). With `Nc1ccc2ccccc2c1` the outcome was “inactive”. For `O=C(O)C1C(C(=O)O)C2(Cl)C(Cl)=C(Cl)C1(Cl)C2(Cl)Cl` (stereo unspecified), the outcome was “inactive”. With `COCCOCCO` the outcome was “inactive”.
